This experiment has as its system MDA-MB-468 breast. Put plainly: NCI-60 one-dose screen, 48 h (100 = growth as untreated, 0 = no growth, -100 = all killed). The note with it: 10 µM unless noted.

“And” between values parts separate entries of the source, which are not always exact repeats. Equal values may be shown once. About 83,000 compounds went through this panel and 20% of them were active in at least one assay; those are over-represented in the sample as a whole.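 Cells were grown in 96-well plates and exposed to the test compound at a single concentration for 48 hours; results are reported as percent growth, with values below 10 considered active.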 The source made the active and inactive calls.

Regarding `COC(=O)C12CC(NC(=O)c3csc([C@@H](C[C@H](C(C)C)N(C)C(=O)[C@@H](NC(=O)[C@H]4CCCCN4C)C4CC4)OC(C)=O)n3)(C1)C2`, the growth is 30.1% (inactive).

With `CNC(=O)Oc1cc(C(C)C)ccc1Sc1ccc(C(C)C)cc1OC(=O)NC`, the growth is 56.5% (inactive).

With `ClCCN(CCCl)c1nc(Cl)c(C2CC(c3ccccc3)=NN2c2cc(Cl)cc(Cl)c2)s1` (stereo not given), the growth was 111% (inactive).

As for `Cc1cc(-c2nc3cc(F)ccc3[se]2)cc(F)c1N`, the growth was -39% (active).

For the compound `Oc1ccccc1C=NCCN=Cc1ccccc1O`, the growth is 107% (inactive).

In the case of `CC(=O)O[C@H](C[C@H](C(C)C)N(C)C(=O)[C@@H](NC(=O)[C@H]1CCCCN1C)C(C)C)c1nc(C(=O)N[C@@H](Cc2ccccc2)C[C@H](C)C(=O)O)c(C(C)C)s1`, the growth is 19.8% (inactive).

`C[C@@]1(CCCCCCCCCc2ccc(O)cc2)C[C@]2(C)OC(=O)C[C@@H]2OO1`: the growth is 64.8% (inactive).

Consider `ClCCN(CCCl)C(c1ccccc1)c1ccc(Cl)cc1` (stereo not given), for which the growth is 35.1% (inactive).

Regarding `C/C=C/CC(C)C(O)[C@H](NC(=O)[C@@H]1CCCN1C(=O)C(C)(C)NC(=O)CCCCCCC)C(=O)N[C@@](C)(CC)C(=O)N[C@@H](CCC(N)=O)C(=O)N[C@H](CCC(N)=O)C(=O)NC(C)(C)C(=O)NC(C)(C)C(=O)N[C@@H](CCC(N)=O)C(=O)N[C@H](CC(C)C)C(=O)N[C@H](CO)CC(C)C` (stereo not given in full), the growth was 106% (inactive) and -55.5% (active).

On to `CCN(CC)CCn1c(=O)n(C)c2ccccc21`, for which the growth was 100% (inactive).

The values are drawn from PubChem BioAssay (NCI).
